Reference: PubChem BioAssay (NCI)
Compounds without any hit were thinned out: in the full panel of roughly 83,000, 20% have a hit.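 For each line, cells grew in 96-well plates with the test compound present at a single concentration for 48 hours.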 Unmarked numbers belong to inactive results. Calls of active or inactive are those of the source. How the source made its calls: active means growth percent below 10; inactive means the rest.

tested on: HL-60(TB) leukemia; assay: NCI-60 one-dose screen, 48 h (100 = growth as untreated, 0 = no growth, -100 = all killed); conditions: 10 µM unless noted

| SMILES | growth |
| --- | --- |
| CCOC(=O)C1=C(C(=O)c2ccc(Br)cc2)C(c2ccc(Br)cc2)NC(=S)N1 (centres undefined) | 117% |
| CCOC(=O)c1ccoc1 | 118% |
| O=C(Nc1cccc(Cl)c1)Nc1ncc(CCNc2ncnc3ccsc23)s1 | 8.72% (active) |
| Cc1ccc(NCCN(C)CC(C)O)c2c(=O)c3ccccc3sc12 (centres undefined) | 31.3% |
